An excerpt weighted towards active compounds, which were near 3.3% of everything screened.
Tb PYK inh: qHTS of Trypanosoma Brucei Inhibitors; pyruvate kinase (Trypanosoma brucei), Q57TT1; TbPYK enzyme, Kinase-Glo Plus ATP luminescence, 45 min; Potency, µM (highest dose often 76.8 µM), hits mostly inhibitors; 410,000 compounds, 0.12% hits; note: nearly all actives have a fitted effect of over 50% in size
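Enzyme and substrate buffer are dispensed first and compound is pin-transferred. ADP at 130 uM final then starts the reaction, which runs 45 min at room temperature. Detection reagent is added for 10 min before luminescence is imaged.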
SARS PLpro yeast: qHTS of Yeast-based Assay for SARS-CoV PLP. S. cerevisiae expressing SARS-CoV PLpro, growth rescue. Potency, µM (series often up to 32.9 µM), hits mostly activators. 330,000 compounds, 0.19% hits. AID 485353, 2010; calls by dose curve; note: nearly all actives have a fitted effect of over 55% in size
Sm TGR inh: qHTS Assay for the Inhibitors of Schistosoma Mansoni Peroxiredoxins; purified TGR, DTNB reduction, TNB absorbance 405 nm; Potency, µM (highest dose often 114 µM), most hits filed as inhibitors; 360,000 compounds, 3% hits; AID 485364, 2010; note: nearly all actives have a fitted effect of over 60% in size
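Kinetic colorimetric format: TGR-catalysed, NADPH-driven DTNB reduction monitored via TNB absorbance. Enzyme dispensed at 20 nM; compound exposure 15 min at room temperature before reaction start.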
NS1 inh: qHTS Assay for Inhibitors of Influenza NS1 Protein Function; Potency, µM (series often up to 46.1 µM); 270,000 compounds, 0.4% hits; AID 2326, 2010; calls by dose curve; note: actives are rising curves; nearly all actives have a fitted effect of over 50% in size
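S. cerevisiae expressing influenza A NS1, grown in glucose, washed, then diluted 1:100 into pH 6.0 -URA galactose medium with 23 nl compound. Growth recovery read as OD600; NS1-free strain serves as control.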
LmPK inhibitor: qHTS Assay for Inhibitors of Leishmania Mexicana Pyruvate Kinase (LmPK) | Potency, µM (doses to about 57.5 µM), actives largely listed as inhibitors | purified LmPK, Kinase-Glo ATP luminescence, 1 h | Q27686 | 290,000 compounds, 0.37% hits
Target sequence (Q27686 whole entry, looked up): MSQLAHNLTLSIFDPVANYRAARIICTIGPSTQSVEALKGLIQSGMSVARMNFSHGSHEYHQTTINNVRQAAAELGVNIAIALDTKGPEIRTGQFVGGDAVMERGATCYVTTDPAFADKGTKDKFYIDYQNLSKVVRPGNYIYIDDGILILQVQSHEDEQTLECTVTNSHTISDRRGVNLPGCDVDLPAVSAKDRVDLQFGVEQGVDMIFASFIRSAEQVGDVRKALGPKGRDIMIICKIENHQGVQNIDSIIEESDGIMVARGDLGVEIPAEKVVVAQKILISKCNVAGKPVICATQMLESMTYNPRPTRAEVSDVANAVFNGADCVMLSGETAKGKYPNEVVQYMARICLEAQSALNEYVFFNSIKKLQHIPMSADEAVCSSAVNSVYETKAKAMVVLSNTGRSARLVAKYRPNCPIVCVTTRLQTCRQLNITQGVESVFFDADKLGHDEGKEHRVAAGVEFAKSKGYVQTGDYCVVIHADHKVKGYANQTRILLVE
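Pyruvate kinase activity monitored as ATP production (luciferase luminescence). Conditions: 0.1 nM enzyme, 0.5 mM PEP, 0.1 mM ADP, 1 h, RT; normalized against uninhibited and no-enzyme wells.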
RE007 growth inh: qHTS Assay for Inhibitors of the HIV-1 protein Vpr; S. pombe RE007 Vpr strain, BacTiter-Glo ATP luminescence, 24 h; Potency, µM (doses to about 92.2 µM), hits mostly inhibitors; 360,000 compounds, 0.21% hits; AID 651644, 2012; active = well fitted falling curve with a large enough effect; inconclusive = small, poorly fitted or top-dose-only effect; inactive = no such curve, though single readings can be large or run the other way; note: nearly all actives have a fitted effect of over 50% in size
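Fission yeast RE007 carrying one integrated HIV-1 vpr copy, seeded at OD 0.01 in PMG+AL medium with 23 nL pinned compound. Grown 24 h at 30 degrees; viability read by BacTiter-Glo luminescence after 5 min.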
A number is an active result; 0 = inactive; ? = inconclusive; - = no result given; ! = repeats disagree. Unless noted, calls come from the whole dose curve; as a rule, active = well fitted curve in the direction sought with a large enough effect; inconclusive = small, poorly fitted or top-dose-only effect, or another doubt; inactive = no such curve, though single readings can be large; an effect the other way counts as inactive or inconclusive.

SMILES	Tb PYK inh	SARS PLpro yeast	Sm TGR inh	NS1 inh	LmPK inhibitor	RE007 growth inh
Cc1cc(C)nc(S/C=C/C(=O)c2ccccc2F)n1	0	0	0.56µM	0	0	0
Cc1ccc(C(=O)NCC(c2cccs2)S(=O)(=O)c2cccs2)cc1C (stereo unspecified)	0	-	?	-	-	-
O=C(CSc1ncccc1-c1nc2ccccc2[nH]1)NCc1ccco1	0	0	13µM	0	0	0
Cn1c(SCC(=O)N/N=C/c2ccco2)nc2ccccc21	0	0	0	0	0	0
C/C(=N/NC(=O)OC(C)(C)C)c1ccco1	0	0	0	0	?	0
Cc1cccc(N2C(=O)C=CC2=O)c1	?	-	-	-	-	8.91µM
CN(C)S(=O)(=O)c1ccc(Cl)c(NC(=O)COC(=O)/C=C/c2ccco2)c1	0	0	35µM	0	0	0
COc1ccc(N/C=C(\C=C\C#N)S(=O)(=O)c2ccccc2)cc1	0	0	6.31µM	0	0	0
Oc1ccc2ccccc2c1CN1CCCCC1	0	-	-	-	-	0
CCOc1ccc(/C=C/c2nc(C#N)c(NC3CCCCC3)o2)cc1	0	-	0	-	-	-
Cc1ccc(C(=O)N/N=C/c2cccc(OC(=O)/C=C/c3ccco3)c2)cn1	0	0	?	0	0	0
O=C(C[n+]1ccc(-c2cc(C(=O)Nc3cccc(C(F)(F)F)c3)c3ccccc3n2)cc1)c1cccc([N+](=O)[O-])c1	0	0	45µM	-	?	0
S=c1[nH]nc(C2CC2c2ccc(Cl)cc2)n1-c1ccc(Cl)cc1 (stereo unspecified)	?	0	0	0	0	0
CC(C)c1ccc(C2CC(=O)N3CN(Cc4ccco4)CSC3=C2C#N)cc1 (stereo unspecified)	?	0	2.24µM	0	0	0
CCOC(=O)c1sc(NC(=O)c2nc3nc(C)cc(C(F)F)n3n2)c(C(=O)OC(C)C)c1C	0	-	0	-	-	-
Cc1ccc(-c2cc(O)cc3sc(=O)oc23)cc1C	0	0	0	0	0	40µM
Oc1ccc2ccccc2c1CNc1ccc(Br)cc1	0	0	0.63µM	0	0	0
O=C(NC(NNc1ccc([N+](=O)[O-])cc1)(C(F)(F)F)C(F)(F)F)c1ccc(F)cc1	0	0	31.6µM	0	0	0
N[C@@H](Cc1cc(I)c(Oc2ccc(O)c(I)c2)c(I)c1)C(=O)O	0	0	50µM!	0	0	0
CCn1nc([N+](=O)[O-])c(C(C#N)c2nc3ccccc3n2C)c(Cl)c1=O (stereo unspecified)	0	0	14µM	0	0	0
Cc1ccc(C2CC(=O)C(C=NCCN3CCN(C(=O)Cc4ccccc4)CC3)=C(O)C2)cc1 (stereo unspecified)	0	0	22.4µM	0	0	0
O=C(/C=C/c1ccco1)Nc1cccnc1	0	0	-	0	?	0
Cc1ccc(CN(Cc2cccn2-c2nnc(N3CCCC3=O)s2)C(=O)Nc2ccccc2Cl)cc1	0	-	0	-	-	-
COc1cccc(NC(=O)C2CCN(S(=O)(=O)c3c(C)noc3/C=C/c3cccs3)CC2)c1	0	-	0	-	-	-
CN1CCN(c2ncc3c(n2)CCN(Cc2cc(Br)cs2)C3)CC1	0	-	0	-	-	-
SMILES	Tb PYK inh	SARS PLpro yeast	Sm TGR inh	NS1 inh	LmPK inhibitor	RE007 growth inh
CCn1c(SCC(=O)N/N=C/C=C/c2ccco2)nc2ccccc21	0	0	14µM	0	0	0
CCc1ccc(S(=O)(=O)NCCc2csc3nc(-c4ccccc4)nn23)s1	0	-	0	-	-	-
COc1ccc(OC)c(C2CC(=O)N3CN(c4ccccc4)CSC3=C2C#N)c1 (stereo unspecified)	3.55µM	0	10µM	0	0	0
Cn1c(=O)[nH]c(=O)c2c1nc(N/N=C/C(Br)=C/c1ccccc1)n2CCO	0	0	5µM	0	0	0
Cc1cc(N2CCNCC2)nc2ccccc12	0	0	22µM	0	0	?
COc1cccc(NC(=O)c2oc3ccccc3c2NC(=O)c2ccc(OC(C)C)cc2)c1	0	-	0	-	-	-
COc1ccc(C2CC(=O)N3CN(c4ccc(C)c(Cl)c4)CSC3=C2C#N)cc1 (stereo unspecified)	3.16µM	0	44.7µM	0	0	0
O=c1sc2ccccc2c(N2CCOCC2)c1[N+](=O)[O-]	0	0	40µM	0	0	0
CC(CC(c1ccccc1)c1ccccc1)NC(C)(C)C (stereo unspecified)	0	-	-	-	-	-
Cc1ccc(S(=O)(=O)c2ccc(C)cc2)cc1	0	0	0	0	0	0
COc1ccc(C2CC(=O)N3CN(Cc4ccco4)CSC3=C2C#N)cc1 (stereo unspecified)	?	0	39.8µM	0	0	0
COc1cccc(Cn2cnc3c2c(=O)n(C)c(=O)n3C)c1	0	-	0	-	-	-
O=C(CSc1nc2cc(Cl)ccc2s1)c1ccco1	0	0	0	0	0	0
COc1cc(-c2noc(-c3ccc(N(C)C)c([N+](=O)[O-])c3)n2)cc(OC)c1OC	0	-	0	-	-	-
Cc1cccc(OCCn2c(-c3ccco3)nc3ccccc32)c1	0	0	?	0	0	0
O=C(CSc1nnc(SCc2ccccc2)s1)N/N=C/C=C/c1ccccc1[N+](=O)[O-]	0	0	0	0	0	0
CC1(C)Cc2nc3sc4c(SCC(=O)NCc5ccco5)ncnc4c3cc2CO1	0	0	12.6µM	0	0	0
O=[N+]([O-])c1cc(C(F)(F)F)ccc1N1CCCNCC1	0	0	28µM	0	0	0
O=C(CSc1ncc(-c2ccccc2)[nH]1)Nc1cccc(Br)c1	0	-	0	-	-	-
Cc1nc(NC(=O)COC(=O)C(C)NC(=O)c2ccccc2)c(Cl)cc1Cl (stereo unspecified)	0	0	0	-	-	0
N[C@H]1CN(c2c(F)cc3c(=O)c(C(=O)O)cn(C4C[C@@H]4F)c3c2Cl)CC12CC2 (stereo partly specified)	0	-	-	-	-	-
CN(CC(=O)NCc1ccco1)S(=O)(=O)c1ccc2c(c1)n(C)c(=O)c(=O)n2C	0	0	40µM	0	0	0
Cn1c(O)c(C2=NN(C(=O)CCl)C(c3ccccc3)C2)c(=O)n(C)c1=O (stereo unspecified)	0	0	12.6µM	0	0	0
O=C(/C=C/c1ccco1)c1cccnc1	0	0	13µM	0	0	-
COc1cc(C(=O)NCC(c2ccco2)S(=O)(=O)c2ccccc2)cc(OC)c1OC (stereo unspecified)	0	-	0	-	-	-
Cc1cnc(NC(=O)/C=C/c2ccc(Br)o2)s1	0	0	0	0	0	0
CC1CCC(C(=O)NC(C(=O)OCC(=O)c2ccc(Br)cc2)C(C)C)CC1 (stereo unspecified)	0	-	0	-	-	-
O=[N+]([O-])c1ccc(CN2CCN(c3nc4ccccc4s3)CC2)cc1	0	0	?	0	0	0

Bioassay records: PubChem BioAssay, National Center for Advancing Translational Sciences (NCATS)
